From PubChem BioAssay AID1508600 (Functional Genomics Laboratory (NCATS/FGL), 2020)
The campaign covered roughly 53,000 sequences. About 3,700 (7%) were called active. Shown is part of a subset that was picked to be rich in actives. Unmarked numbers belong to inactive results.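 The calls were made as follows: active = gene knockdowns whose robust z-score for IL-1 alpha signal is at least 2 or at most -2, so actives lie on both sides; inactive = the rest.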

Experiment: Components of the Cytosolic LPS Sensing Pathway: Gene Identification via Genome-wide siRNA Screen;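 also: robust z of the log signal after scaling to non-targeting control siRNA wells of the plate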
Settings: RAW264.7 macrophages, IL-1a HTRF, actives lie on both sides, screened at 100 nM (by protocol), cells primed 5 h with Pam3CSK4 first
Outline: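 Knockdown: 100 nM siRNA, 48h, RAW264.7. Stimulation: Pam3CSK4 5 h, then LipidA via TransIT-TKO 24 h. Output: supernatant IL-1a HTRF, negative-control-normalized, log robust z-score; viability by CellTiter-Glo.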

Row | Sequence | z-score
1 | GGAAGAACAUUGUUACCUGTT against Svep1 | 1.1
2 | GGAGUUUUGUGAACUAUGATT against Slc36a3 | -2.73 (active)
3 | GCGCAUCGAAAAAUGGAUUTT against Rgl3 | 0.236
4 | GGGUGUCAUCCUUAUCCUGTT against Olfr655 | -0.0528
5 | CCAGUUACUAGUAAUACUCTT against Mcm3ap | -0.0482
6 | GGAGAACUUAAAGCACAAUTT against Plxnb1 | 0.179
7 | GCUGUUCAUAUAUCUUGCUTT against Olfr1386 | 1.17
8 | CGGUUGAUGGAAAAAUACATT against Ppef2 | 2.43 (active)
9 | GCCUAAACCUGAGUUAUAATT against Lrig1 | 2.34 (active)
10 | GGCCAAGCACGAUAAAUACTT against Stub1 | -1.08
11 | GGGAAACAUCUUCCUAUCCTT against Serpina12 | -0.958
12 | GUUUUACAAAUUCCUCCAUTT against Olfr1447 | 0.345
13 | CCACUAUGAAUCGUGGUUCTT against Sp6 | 0.731
14 | GGAGAGGUCAGAUAGAAAUTT against Zbtb41 | -2.29 (active)
15 | GCUUCAGGAGCUCUACUGUTT against Catsper3 | -0.736
16 | GACUGCUUCCUUCUGACUGTT against Olfr399 | -0.575
17 | GCACCAAUCAAUGAGGAGATT against Was | -0.785
18 | GGCCGGAGCUUACGAUUUUTT against Camk2d | 0.309
19 | GCCUUACUGGGUUACUUGUTT against Cdkn2d | 3.22 (active)
20 | GGUGCAAACUAAAAAUCUUTT against Enc1 | 2.73 (active)
21 | GGUUCAAGGAUGAAUUAGATT against Trappc6b | -2.03 (active)
22 | GGGAAAAUAUCAAGUGUAGTT against Tmem60 | 0.567
23 | GCACGUGAACACAAACCCGTT against Nup50 | -1.13

Row | Sequence | z-score
24 | GGCUUCCUCAUCGAUAUAATT against Ccnh | 0.21
25 | GGGACUGGAACAAUAGAGGTT against BC030500 | 0.626
26 | GGGAUGAUUCAAUGGAUAATT against Tbx22 | 0.789
27 | GGUGUGUUACUGAUGAUUCTT against Olfr669 | -0.37
28 | GCUAGCAAGUGAGAUGGAGTT against Mbd3l1 | 1.58
29 | GGACACAACAAGUCUUAUGTT against Prg2 | -0.876
30 | CUGGAUGCAUUAACUUCUUTT against Olfr1219 | 0.326
31 | GGAUGUUGGUACUUUUUGATT against Pwp1 | -0.254
32 | GGCUACGAUCCUACAGUGGTT against Rhebl1 | -0.283
33 | GGUGGCUCUCCAAGUUCUATT against Uchl4 | -0.279
34 | GCGACAUAACUGCAUUCAATT against Kcnh1 | 2.79 (active)
35 | CGUAUGCAGAACAACAUUUTT against Klhl2 | 1.77
36 | GCAGUUACUUAUCAUCUGGTT against Inca1 | 0.00859
37 | GGAAAUCAAAGAGAAAGUUTT against Rassf3 | -0.748
38 | CCUAAGGUCAAGAUAUAGCTT against Cep55 | 0.121
39 | GGGUGACCUAAUCCAGUGUTT against Neurog3 | 2.5 (active)
40 | GCUACCUCUUGCAUGGGAGTT against Bivm | -0.0737
41 | GCACCUUAAUUCUUCGCCATT against Amigo2 | -0.638
42 | GGAUUAAUGUUUCCUGACUTT against Mturn | 0.704
43 | GGAUGGAGAUUAUGAAGAGTT against Pcsk9 | -0.248
44 | CCGUAUUUGGACUGAGCAATT against Chic2 | 0.63
45 | GGUUAAAGUUAAAUCUGUCTT against C6 | -2.35 (active)
46 | CGUACUGGUACGGAAGCGUTT against Adck1 | 0.279

Row | Sequence | z-score
47 | GCACUGAGCUUGACAAAGATT against Upp2 | -0.174
48 | GCUAGGUAUCUAAGGAUAUTT against Fig4 | -0.579
49 | GGAGACAACAACAAGACAUTT against Tbk1 | 3.12 (active)
50 | GGAAACUGAGCUUAAGAUUTT against Cald1 | 1.2
51 | CGUGAAAUAGAUGAUACCUTT against Cdc5l | 0.625
52 | GCCUAGACAAUGGUGACCUTT against Nsfl1c | -0.772
53 | CCAUUUAAUCCAUAUUUCCTT against Gnao1 | -2.05 (active)
54 | GGCAUGACUGGACUGAAAATT against Ythdf3 | -0.976
55 | GGAAAUCAUCUAUUCGGACTT against Klrc1 | 2.62 (active)
56 | GGCUUAUGUUUGCUUUGUUTT against Piwil1 | 0.0916
57 | GGGCUGAAGUGAAAACAGCTT against Mmp8 | -0.523
58 | GGAUUCACUGUUUUAUUCUTT against Fap | 0.282
59 | GGAGCUCUUCCAGUUGUUUTT against Khk | -1.51
60 | GGCUCCUCUCCAAGAAUAUTT against Prr14l | 2.03 (active)
61 | GCAUUUAGUGAGUUCAGUGTT against Kirrel3os | 0.855
62 | GGAACAACCACGGAACCCATT against Il1r2 | 0.335
63 | GCUGUUUGAGGUCAUUCAUTT against Urb2 | 4.71 (active)
64 | GCGUGUCCUAUAGCAUCUGTT against Cela1 | -0.106
65 | CUAAAUGCCUCCUACCUUUTT against Krtap4-16 | 1.89
66 | CCACCAGAUACAUAUUUGUTT against Gnpnat1 | -0.352
67 | GCCAAAUGGUGUCAAUAUUTT against Rab33a | 0.277
68 | GCACAUUGGGAUAGCUGCATT against Trim65 | 1.48
69 | GGGAUAAUGCAUGUGAAAATT against Pdk3 | -0.292
